Holding throughout (conditions): mRNA level, 48 h; actives raise or lower the signal
Read-out in assay [1]: Bcl-2 (BAX) gene, BAX (gene 581)
Kind of assay: LTEA_HepaRG_BAX: Life Technologies and Expression Analysis (LTEA) Assay for Bcl-2 (BAX) gene using HepaRG (AID 2283470). A digest of the protocol: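 Gene expression measured by Fluidigm qRT-PCR with three housekeeping genes for normalisation. HepaRG cells, plated 48 h beforehand, treated 48 h at up to 100 uM (8-point, half-log) in 0.5% DMSO. Bidirectional fitting versus DMSO.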

Read-out in assay [2]: adenosine kinase (ADK) gene, ADK (gene 132)
Kind of assay: LTEA_HepaRG_ADK: Life Technologies and Expression Analysis (LTEA) Assay for adenosine kinase (ADK) gene using HepaRG (AID 2283471). A digest of the protocol: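 HepaRG (human liver), 48 h chemical exposure, 8-pt half-log series, top 100 uM, 0.5% DMSO vehicle. Readout: ADK mRNA by qRT-PCR vs housekeeping genes; bidirectional curve fit relative to DMSO baseline.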

Read-out in assay [3]: Alpha-fetoprotein (AFP) gene, AFP (gene 174)
Kind of assay: LTEA_HepaRG_AFP: Life Technologies and Expression Analysis (LTEA) Assay for Alpha-fetoprotein (AFP) gene using HepaRG (AID 2283472). A digest of the protocol: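 AFP transcript measured by TaqMan qRT-PCR with three housekeeping genes for normalization, after 48 h chemical treatment of HepaRG cells (top 100 uM, half-log steps, 0.5% DMSO). Gain or loss fitted against vehicle.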

Read-out in assay [4]: BCL2L11 (gene 10018)
Put plainly: LTEA_HepaRG_BCL2L11: Life Technologies and Expression Analysis (LTEA) Assay for Bcl-2 (BCL2L11) gene using HepaRG (AID 2283473). In a few lines: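 Read-out is BCL2L11 transcript level by qRT-PCR, normalized to three housekeeping genes and fitted bidirectionally against 0.5% DMSO vehicle. HepaRG cells received chemicals for 48 h in serum-free induction medium, 100 uM down in half-log dilutions.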

Read-out in assay [5]: Apolipoprotein A-V (APOA5) gene, APOA5 (gene 116519)
Put plainly: LTEA_HepaRG_APOA5: Life Technologies and Expression Analysis (LTEA) Assay for Apolipoprotein A-V (APOA5) gene using HepaRG (AID 2283474). In a few lines:
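Readout is APOA5 transcript level by qRT-PCR on Fluidigm dynamic arrays, normalized to three housekeeping genes. HepaRG cultures received chemicals for 48 h at up to 100 uM (half-log steps, 0.5% DMSO), with gain or loss scored relative to DMSO.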

Read-out in assay [6]: Apoptosis regulator Bcl-2 (Homo sapiens) (UniProt P10415)
Put plainly: LTEA_HepaRG_BCL2: Life Technologies and Expression Analysis (LTEA) Assay for Bcl-2 gene using HepaRG (AID 2283475). A digest of the protocol:
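qRT-PCR of BCL2 transcript, normalized to three housekeeping genes (ACTB, GAPDH, POLR2A), after 48 h chemical exposure of HepaRG cells; concentrations top 100 uM with half-log dilutions, 0.5% DMSO vehicle, duplicates; changes up or down fitted relative to vehicle.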

Read-out in assay [7]: Bcl-2 (BID) gene, BID (gene 637)
Put plainly: LTEA_HepaRG_BID: Life Technologies and Expression Analysis (LTEA) Assay for Bcl-2 (BID) gene using HepaRG (AID 2283476). A digest of the protocol:
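Duplicate 48 h treatments of HepaRG cells in serum-free induction medium spanned 100 uM downward in half-log steps, 0.5% DMSO. Transcript change quantified by qRT-PCR against three housekeeping genes, fitted up or down versus DMSO.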

Read-out in assay [8]: Caspase-3 (Homo sapiens) (UniProt P42574)
Kind of assay: LTEA_HepaRG_CASP3: Life Technologies and Expression Analysis (LTEA) Assay for cysteine-aspartic acid protease (CASP3) using HepaRG (AID 2283477). A digest of the protocol: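 Read-out is CASP3 mRNA level by TaqMan qRT-PCR in human HepaRG cells after 48 h chemical exposure. Eight half-log concentrations topping at 100 uM were tested in 0.5% DMSO; gain or loss was fitted relative to DMSO.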

Read-out in assay [9]: Cytochrome P450 (CYP24A1), CYP24A1 (gene 1591)
Put plainly: LTEA_HepaRG_CYP24A1: Life Technologies and Expression Analysis (LTEA) Assay for Cytochrome P450 (CYP24A1) using HepaRG (AID 2283478). In a few lines:
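HepaRG, 48 h chemical exposure, 8-pt half-log CRC from 100 uM, 0.5% DMSO vehicle, duplicates. Endpoint: CYP24A1 mRNA by Fluidigm TaqMan qRT-PCR, normalized ACTB/GAPDH/POLR2A; gain/loss fit vs DMSO.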

Read-out in assay [10]: Cytochrome P450 (CYP1A2), CYP1A2 (gene 1544)
Kind of assay: LTEA_HepaRG_CYP1A2: Life Technologies and Expression Analysis (LTEA) Assay for Cytochrome P450 (CYP1A2) using HepaRG (AID 2283479). A digest of the protocol: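 CYP1A2 transcript induction or loss, quantified by Fluidigm qRT-PCR against three housekeeping genes, was fitted bidirectionally against 0.5% DMSO controls. Human HepaRG cells received eight half-log concentrations from 100 uM over 48 h.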

Read-out in assay [11]: cysteine-aspartic acid protease (CASP8), CASP8 (gene 841)
Put plainly: LTEA_HepaRG_CASP8: Life Technologies and Expression Analysis (LTEA) Assay for cysteine-aspartic acid protease (CASP8) using HepaRG (AID 2283480). A digest of the protocol:
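Concentration-response in duplicate up to 100 uM (half-log steps, 0.5% DMSO) on differentiated HepaRG cultures for 48 h. Expression change of CASP8 mRNA is determined by TaqMan qRT-PCR with housekeeping-gene normalization.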

Read-out in assay [12]: Cytochrome P450 (CYP2B6), CYP2B6 (gene 1555)
Put plainly: LTEA_HepaRG_CYP2B6: Life Technologies and Expression Analysis (LTEA) Assay for Cytochrome P450 (CYP2B6) using HepaRG (AID 2283481). A digest of the protocol:
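HepaRG cells plated 48 h, switched to serum-free induction medium, then dosed 48 h (8 points, half-log from 100 uM, 0.5% DMSO). RNA isolated; CYP2B6 expression measured by qRT-PCR; gain or loss fitted relative to DMSO.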

Read-out in assay [13]: Cytochrome P450 2C19 (Homo sapiens) (UniProt P33261)
Kind of assay: LTEA_HepaRG_CYP2C19: Life Technologies and Expression Analysis (LTEA) Assay for CYP2C19 using HepaRG (AID 2283482). A digest of the protocol: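 Transcript levels of CYP2C19 were quantified by qRT-PCR after HepaRG cells were treated for 48 hours with test chemicals up to 100 uM (eight half-log concentrations, 0.5% DMSO vehicle). Gain or loss of signal was fitted relative to DMSO.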

Read-out in assay [14]: CYP2C8 (gene 1558)
Put plainly: LTEA_HepaRG_CYP2C8: Life Technologies and Expression Analysis (LTEA) Assay for CYP2C8 using HepaRG (AID 2283483). A digest of the protocol: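 This is a transcriptional endpoint in HepaRG cultures: 48 h exposure, highest concentration 100 uM. CYP2C8 mRNA is quantified by TaqMan qRT-PCR.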

Read-out in assay [15]: CYP2C9 (gene 1559)
Put plainly: LTEA_HepaRG_CYP2C9: Life Technologies and Expression Analysis (LTEA) Assay for CYP2C9 using HepaRG (AID 2283484). In a few lines: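 Eight-point concentration-response (highest 100 uM, half-log dilutions) in HepaRG cells for 48 h; CYP2C9 expression by qRT-PCR normalized to ACTB, GAPDH, POLR2A. Bidirectional fit, DMSO baseline.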

Read-out in assay [16]: CYP2E1 (gene 1571)
Kind of assay: LTEA_HepaRG_CYP2E1: Life Technologies and Expression Analysis (LTEA) Assay for CYP2E1 using HepaRG (AID 2283485). A digest of the protocol: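 CYP2E1 transcript measured by Fluidigm qRT-PCR against three housekeeping genes in human HepaRG cells treated 48 h (top 100 uM, half-log steps, 0.5% DMSO vehicle). Gain or loss fitted relative to DMSO baseline.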

Read-out in assay [17]: CYP4A11 (gene 1579)
Kind of assay: LTEA_HepaRG_CYP4A11: Life Technologies and Expression Analysis (LTEA) Assay for CYP4A11 using HepaRG (AID 2283486). A digest of the protocol:
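HepaRG, 48 h chem exposure, 8 conc (100 uM top, half-log), 0.5% DMSO vehicle; qRT-PCR readout, housekeeping-gene normalized; bidirectional curve fit vs DMSO baseline.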

Read-out in assay [18]: Cytochrome P450 3A4 (Homo sapiens) (UniProt P08684)
Put plainly: LTEA_HepaRG_CYP3A4: Life Technologies and Expression Analysis (LTEA) Assay for CYP3A4 using HepaRG (AID 2283487). In a few lines:
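CYP3A4 transcript measured by TaqMan qRT-PCR and normalized to three housekeeping genes after 48 h chemical exposure of human HepaRG cells. Top concentration 100 uM, half-log steps, 0.5% DMSO vehicle; gain or loss fitted against DMSO baseline.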

Read-out in assay [19]: DNA damage-inducible transcript 3 (DDIT3), DDIT3 (gene 1649)
Put plainly: LTEA_HepaRG_DDIT3: Life Technologies and Expression Analysis (LTEA) Assay for DNA damage-inducible transcript 3 (DDIT3) using HepaRG (AID 2283488). In a few lines: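 DDIT3 transcript was quantified by qRT-PCR with ACTB/GAPDH/POLR2A normalization after 48 h chemical treatment of differentiated HepaRG cells in 0.5% DMSO. Dosing was eight-point, half-log, top 100 uM, duplicate wells. Curves fitted bidirectionally versus DMSO.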

Read-out in assay [20]: Pro-epidermal growth factor (Homo sapiens) (UniProt P01133)
Put plainly: LTEA_HepaRG_EGF: Life Technologies and Expression Analysis (LTEA) Assay for Epidermal growth factor (EGF) using HepaRG (AID 2283489). A digest of the protocol: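 HepaRG, 48 h dosing, 100 uM top, half-log x8, 0.5% DMSO. Readout: TaqMan qRT-PCR (Fluidigm array), housekeeping-normalized. Gain or loss of signal fit vs DMSO.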

The structures appear in SMILES notation. Activity calls are given as the source filed them. Rule for the calls: active = hit-call score of the fitted dose curve at least 0.9, where 1 is the maximum; inactive = score below 0.9.

Sequence of Apoptosis regulator Bcl-2 (Homo sapiens) (P10415 whole entry, looked up): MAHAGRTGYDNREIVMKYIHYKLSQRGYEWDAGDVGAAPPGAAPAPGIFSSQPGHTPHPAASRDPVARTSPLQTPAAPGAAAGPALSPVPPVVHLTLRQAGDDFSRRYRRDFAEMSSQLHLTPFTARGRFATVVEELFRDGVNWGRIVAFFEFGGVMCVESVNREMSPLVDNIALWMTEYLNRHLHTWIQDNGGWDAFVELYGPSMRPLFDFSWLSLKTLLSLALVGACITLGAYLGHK
Sequence of Caspase-3 (Homo sapiens) (P42574 whole entry, looked up): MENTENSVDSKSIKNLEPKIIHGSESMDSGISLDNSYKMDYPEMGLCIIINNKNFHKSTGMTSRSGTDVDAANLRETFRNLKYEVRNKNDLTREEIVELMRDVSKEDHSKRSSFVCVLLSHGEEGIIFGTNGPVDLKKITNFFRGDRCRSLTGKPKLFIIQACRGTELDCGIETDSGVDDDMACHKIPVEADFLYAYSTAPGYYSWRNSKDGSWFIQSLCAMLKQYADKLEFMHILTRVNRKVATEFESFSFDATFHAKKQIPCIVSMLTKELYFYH
Sequence of Cytochrome P450 3A4 (Homo sapiens) (P08684 whole entry, looked up): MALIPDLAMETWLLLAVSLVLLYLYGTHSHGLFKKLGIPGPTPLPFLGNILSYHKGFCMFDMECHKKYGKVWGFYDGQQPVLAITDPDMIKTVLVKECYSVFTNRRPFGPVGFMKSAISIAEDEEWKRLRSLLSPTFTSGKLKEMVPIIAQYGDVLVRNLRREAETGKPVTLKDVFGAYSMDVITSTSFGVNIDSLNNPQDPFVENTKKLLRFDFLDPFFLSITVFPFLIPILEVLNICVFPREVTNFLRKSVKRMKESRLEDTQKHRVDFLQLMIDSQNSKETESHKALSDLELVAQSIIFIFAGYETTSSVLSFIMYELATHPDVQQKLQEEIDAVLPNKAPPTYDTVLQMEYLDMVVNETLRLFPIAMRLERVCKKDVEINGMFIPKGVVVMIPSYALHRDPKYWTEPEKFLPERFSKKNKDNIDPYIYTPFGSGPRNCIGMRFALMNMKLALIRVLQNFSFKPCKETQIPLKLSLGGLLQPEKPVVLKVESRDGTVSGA
Sequence of Cytochrome P450 2C19 (Homo sapiens) (P33261 whole entry, looked up): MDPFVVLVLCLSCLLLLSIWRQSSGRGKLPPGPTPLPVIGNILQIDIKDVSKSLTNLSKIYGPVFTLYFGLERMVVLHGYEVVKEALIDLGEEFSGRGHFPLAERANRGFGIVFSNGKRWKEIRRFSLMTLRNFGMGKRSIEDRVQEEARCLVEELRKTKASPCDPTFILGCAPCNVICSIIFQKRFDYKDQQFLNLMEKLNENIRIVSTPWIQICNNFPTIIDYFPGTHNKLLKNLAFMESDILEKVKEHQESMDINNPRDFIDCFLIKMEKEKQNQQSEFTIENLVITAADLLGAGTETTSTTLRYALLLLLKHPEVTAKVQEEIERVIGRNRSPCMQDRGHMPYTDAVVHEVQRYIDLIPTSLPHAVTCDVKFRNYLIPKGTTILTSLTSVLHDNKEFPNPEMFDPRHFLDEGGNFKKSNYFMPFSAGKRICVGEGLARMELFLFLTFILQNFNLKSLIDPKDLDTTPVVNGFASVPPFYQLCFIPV

As for `CCN(Cc1cccnc1)C(=O)c1cccc(Cl)c1[C@]1(C)C(=O)N(Cc2ccc(OC)cc2OC)c2ccc(Cl)cc21`, the AC50 in assay [1] is 24.7 µM (active); in assay [3], 19.4 µM (active); in assay [5], 11.4 µM (active); in [6] it was 11.4 µM (active); in assay [10], 22.2 µM (active); in assay [11], 12.5 µM (active). Besides, the AC50 in assay [12] is 25.8 µM (active); in [13], 26.1 µM (active); in [14] it was 25.8 µM (active); in assay [15] it was 26.2 µM (active); in [16], 16.1 µM (active); in assay [17], 16.7 µM (active). The AC50 in assay [18] was 25.9 µM (active); in assay [19], 11.5 µM (active); in assay [20], 15.5 µM (active). Moreover, the result in assay [2], in assay [4], in [7], in assay [8] and in assay [9] was inactive.
On to `OCCO`, for which the call in [1], in [2], in [3], in assay [5], in [6] and in assay [7] was inactive. In addition, the result in assay [9], in [10], in assay [11], in [12], in assay [13] and in assay [14] was inactive. Moreover, the outcome in [15], in assay [16], in assay [17] and in [19] was inactive. Further, the concentration at half-maximal activity (AC50) in [8] was 9.97 µM (active).
In the case of `CC(O)CC(C)(C)O` (stereo unspecified), the compound was classed as inactive in assay [1], in assay [2], in [3], in assay [4], in assay [6] and in assay [7]. The call in assay [8], in assay [9], in assay [10], in assay [11], in assay [12] and in [13] was inactive. Besides, the outcome in assay [14], in [15], in [16], in [17], in assay [18] and in assay [19] was inactive. Further, the compound was called inactive in assay [20].
With `Cc1ncc(CO)c(CO)c1O`, the compound was classed as inactive in assay [1], in assay [2], in assay [3], in assay [4], in [5] and in assay [6]. In addition, the call in assay [7], in [8], in assay [10], in assay [11], in assay [12] and in [13] was inactive. Moreover, the compound was classed as inactive in assay [14], in assay [15], in assay [16], in assay [17], in assay [19] and in assay [20].
For the compound `CN1C(=O)CC[C@H]1c1cccnc1`, the compound was called inactive in assay [1], in [2], in assay [3], in assay [4], in assay [5] and in assay [6]. Also, the result in assay [7], in [8], in assay [11], in assay [12], in assay [13] and in [14] was inactive. The outcome in [15], in assay [16], in [17], in [18], in [19] and in [20] was inactive. For the same compound, in assay [10], the AC50 is 91.4 µM (active).
On to `Cc1c2ccccc2c(C)c2c1ccc1ccccc12`, for which the AC50 in [1] was 63.1 µM (active); in [3], 51.5 µM (active); in assay [4], 29.6 µM (active); in assay [5] it was 50 µM (active); in assay [6] it was 78.3 µM (active); in assay [10], 85 µM (active). The AC50 in assay [12] is 50 µM (active); in assay [13], 75.9 µM (active); in assay [14] it was 37.7 µM (active); in assay [15] it was 37.2 µM (active); in assay [16], 18.8 µM (active); in [17], 33.2 µM (active). The concentration at half-maximal activity (AC50) in assay [19] is 33.9 µM (active); in assay [20] it was 19.9 µM (active). The outcome in assay [2], in assay [7], in assay [8] and in [11] was inactive.

Broadly, the AC50 is the concentration giving half of the maximal activity seen.

The record behind these values is PubChem BioAssay (EPA / NIEHS).
